# Source: the supplement of paper PMC8387472
# Where a name gives a salt, the structure may show the parent alone. ± gives the standard deviation of the averaged measurements.
# Tested on: mESC LDLR-Dup GFP reporter (SpCas9 MH-deletion repair)
# Test: fraction of GFP+ cells relative to DMSO control (fold change); higher = more MH-deletion repair to in-frame LDLR (or more editing)
# Conditions: 2 µM; 7 days post-transfection
row,Structure (SMILES),fraction of GFP+ cells
1,COc1ccc(-c2nc(-c3cc(C(F)(F)F)cc(C(F)(F)F)c3)n(Cc3ccc(C(N)=O)cc3)c2-c2ccc(OC)cc2)cc1 [Apoptozole],1.14 ± 0.37
2,Cc1c(C)c2c(c(C)c1O)CCC(C)(COc1ccc(CC3SC(=O)NC3=O)cc1)O2 (centres undefined) [Troglitazone (CS-045)],1.34 ± 0.24
3,Cc1cc(Cl)ccc1OCCCC(=O)NO [Droxinostat],0.706 ± 0.06
4,O=c1cc(N2CCOCC2)oc2c1ccc1ccccc12,0.548 ± 0.39
5,O=C(O)[C@]1(Cc2cccc(Nc3nccs3)n2)CC[C@@H](Oc2cccc(Cl)c2F)CC1,1.82 ± 0.2
6,C[C@H]1COc2c(N3CCN(C)CC3)c(F)cc3c(=O)c(C(=O)O)cn1c23 [Levofloxacin],0.954 ± 0.01
7,CC1COc2c(N3CCN(C)CC3)c(F)cc3c(=O)c(C(=O)O)cn1c23 (centres undefined) [Ofloxacin],1.08 ± 0.19
8,CCOC(=O)Nc1ccc(NCc2ccc(F)cc2)nc1N [Flupirtine maleate],0.989 ± 0.52
9,CNC(=O)c1nn(C)c2c1C(C)(C)Cc1cnc(Nc3ccc(N4CCN(C)CC4)cc3)nc1-2,0.352 ± 0.06
